RORg inh – blocks mouse ROR gamma transcriptional activity. P51450. Drosophila S2 Gal4-RORgamma UAS-luciferase reporter, 20 h. Potency, µM (highest dose often 53.6 µM), actives largely listed as inhibitors. 310,000 tested, 5.4% active; further: nearly all actives have a fitted effect of over 60% in size
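Luminescence from a UAS-regulated Photinus luciferase reporter in stably transfected Drosophila Schneider cells is measured; decreased signal marks ROR gamma inhibition. Fusion expression is induced by 700 uM copper sulfate for 20 hr.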
Gal4-VP16 FLuc – counter-screen for ROR gamma inhibitors: Gal4-VP16 reporter; Potency, µM (doses to about 53.6 µM), hits mostly inhibitors; Drosophila S2 Gal4-VP16 UAS-luciferase, luminescence, 20 h; AID 2546; 310,000 tested, 3.5% active;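 further: Gal4-VP16 expression switched on by copper sulfate through the metallothionein promoter; nearly all actives have a fitted effect of over 50% in size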
Sfp PPTase inh – Sfp phosphopantetheinyl transferase inhibition. Q9F4F7. 310,000 tested, 3.5% active. Potency, µM, usual class: inhibitors. Biochemical Sfp PPTase activity, qHTS;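 further: the enzyme is Sfp with the accession as filed and its product quenches rhodamine fluorescence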
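Sfp 15 nM + cpd, 15 min RT; start w/ rhodamine-CoA 5 uM, BHQ-2-YbbR 12.5 uM (final); 50 mM Hepes pH 7.6, 10 mM MgCl2, 0.01% NP-40, 0.01% BSA; read 525/598 nm at 0 and 30 min.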
ALDH1A1 block – blocks purified human ALDH1A1 activity. P00352. AID 1030. 220,000 tested, 7.3% active. Potency, µM (titrated, usually from 75.3 µM), actives largely listed as inhibitors. Purified ALDH1A1, NADH fluorescence, propionaldehyde substrate; active means well fitted inhibition curve with a large enough effect, not every such curve was filed as active; inconclusive means small, poorly fitted or top-dose-only effect, or another doubt; inactive means no such curve, though single readings can be large or run the other way
PLK1 PBD inh – blocks phosphopeptide binding to human PLK1 polo-box domain. AID 720504. P53350. Plk1 PBD binding of FITC phosphopeptide, fluorescence polarization. 360,000 tested, 2.8% active. Potency, µM, most hits filed as inhibitors; further: series mostly up to about 57 µM; nearly all actives have a fitted effect of over 65% in size
Target sequence (P53350 whole entry, looked up, the tested form may be a part): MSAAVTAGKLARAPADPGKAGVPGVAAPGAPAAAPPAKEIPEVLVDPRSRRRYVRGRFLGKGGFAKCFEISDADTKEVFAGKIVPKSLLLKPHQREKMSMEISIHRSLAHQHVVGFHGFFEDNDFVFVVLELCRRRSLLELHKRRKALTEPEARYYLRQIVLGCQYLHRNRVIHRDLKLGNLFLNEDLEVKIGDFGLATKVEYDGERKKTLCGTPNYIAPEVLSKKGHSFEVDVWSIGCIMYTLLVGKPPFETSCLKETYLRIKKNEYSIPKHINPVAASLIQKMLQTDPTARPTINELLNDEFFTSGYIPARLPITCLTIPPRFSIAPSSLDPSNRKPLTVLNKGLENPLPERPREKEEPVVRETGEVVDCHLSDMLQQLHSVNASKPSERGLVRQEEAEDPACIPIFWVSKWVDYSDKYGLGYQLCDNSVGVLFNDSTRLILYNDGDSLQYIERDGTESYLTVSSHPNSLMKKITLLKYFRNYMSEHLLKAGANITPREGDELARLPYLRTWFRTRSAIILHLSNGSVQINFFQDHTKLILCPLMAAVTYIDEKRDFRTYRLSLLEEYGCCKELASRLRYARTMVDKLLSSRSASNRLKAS
A number is an active result; 0 = inactive; ? = inconclusive; - = not tested or not shown; [ ] = dose if it differs, or a comment. An excerpt weighted towards active compounds, which were near 12% of everything screened. Unless noted, the call rests on the fitted dose curve; in most records, active means well fitted curve in the direction sought with a large enough effect; inconclusive means small, poorly fitted or top-dose-only effect, or another doubt; inactive means no such curve, though single readings can be large; an effect the other way counts as inactive or inconclusive.

SMILES | RORg inh | Gal4-VP16 FLuc | Sfp PPTase inh | ALDH1A1 block | PLK1 PBD inh
COc1nc2cc(C)ccc2cc1-c1noc(-c2cccnc2)n1 | 0 | 0 | 0 | 0 | -
Brc1ccc(C2=CSC3=NCCN23)cc1 | 0 | 0 | 0 | 0 | ?
Cc1ccc(S(=O)(=O)N/N=C2/CC(=O)CC(C)(C)C2)cc1[N+](=O)[O-] | 0 | 0 | 0 | - | 0
CC(=O)/C(=N\Nc1cccc(Cl)c1)Sc1nnc(-c2ccccc2)n1-c1ccccc1 | 10µM | 11µM | 0 | 0 | 0
O=C(Cn1cnc2ccccc2c1=O)N1CCN(c2ccccc2)CC1 | 0 | 0 | 0 | 0 | 0
COc1cccc(C(=O)Nc2nnc(-c3cccs3)o2)c1 | 0.631µM | 0.794µM | 0 | 0 | 0
COc1ccc(-c2ccc(C#N)c(SCC(=O)Nc3sc4c(c3C#N)CCC4)n2)cc1 | 0 | 0 | 0 | 0 | 0
Cc1nc([N+](=O)[O-])c(Br)n1CC(=O)c1ccc(Cl)cc1 | 10µM | ? | 0 | 0 | ?
O=C(O)C/C=C\CC(=O)O | - | - | - | 0[13.5 µM] | -
CCOC(=O)c1ccccc1NC(=S)N1CCC(C)CC1 | 13µM | ? | 0 | 0 | 0
CN(CC(=O)Nc1ccc(Cl)c(C(F)(F)F)c1)C(=O)Cn1cc([N+](=O)[O-])ccc1=O | - | - | - | - | 0
c1ccc(Cn2nnnc2C(c2cccs2)N2CCCCCC2)cc1 (stereo not given) | 0 | 0 | 0 | 14.1µM | 0
CC(C)C(N)c1csc(Nc2ccc(S(C)(=O)=O)cc2)n1 (stereo not given) | - | - | - | - | 0
Cc1nc(-c2ccccn2)nc(SCC(=O)c2ccc(F)cc2)c1Cl | 3.55µM | ? | 0 | - | 0
Cc1nc(C(=O)Nc2ccccc2)sc1C(=O)Nc1ccccc1 | 0 | 0 | 0 | - | 27µM
NNC(=O)c1nc[nH]c1C(=O)Nc1ccccn1 | ? | 0 | 0 | 22.4µM | 0
CCS(=O)(=O)N1Cc2cc(C(=O)NCCOC)nc(-c3cccc(-c4ccncc4)c3)c2[C@H]1CCO | - | - | - | - | 0
O=C(c1cc(-c2ccco2)nc2ccccc12)N1CCN(c2ccc(F)cc2)CC1 | ? | 0 | 25µM | ? | 0
CCC1CCCCN1CC(=O)Nc1cc(C)nn1-c1nc(C)cc(C)n1 (stereo not given) | 0.398µM | 1.26µM | 0 | 14.1µM | 0
Cc1ccc(C)c(NC(=O)CSc2nnc(CSc3nc(C)cc(C)n3)n2Cc2ccco2)c1 | 0 | 0 | 44.7µM | 0 | 0
O=[N+]([O-])c1ccc(N/N=C\c2cccn2-c2ccccc2)nc1 | 2.5µM | ? | ? | 0 | 0
COc1c(Cl)cc(-c2noc(C)c2C(=O)NCc2ccc3c(c2)OCO3)cc1Cl | 0 | 0 | 0 | 0.708µM | 0
COc1ccc(NC(=O)C2(C)Cc3c(-c4ccc(N(C)C)cc4)ccnc3O2)cn1 (stereo not given) | - | - | - | - | 0
O=C(c1c[nH]c(C(=O)C(Cl)(Cl)Cl)c1)c1c(F)cccc1F | ? | ? | 0 | - | 5.32µM
COc1ccc(NC(=O)C(c2ccc(C#N)cc2)n2c(=O)c(-c3cc4ccccc4[nH]3)nc3ccccc32)cc1 (stereo not given) | - | - | - | - | 0
SMILES | RORg inh | Gal4-VP16 FLuc | Sfp PPTase inh | ALDH1A1 block | PLK1 PBD inh
NC(=O)c1cccc(-c2ccnc3c2CC(C(=O)NCc2ccccc2)O3)c1 (stereo not given) | - | - | - | - | 0
CCc1c(C)sc(NC(=O)c2cc(C(C)C)on2)c1C#N | ? | 0[10 µM] | 0 | 18µM | ?
Cc1nn(C)c(Oc2ccccc2)c1CCNS(=O)(=O)c1ccc(Cl)cc1 | 0 | 0 | 0 | ? | 0
CN(C)S(=O)(=O)c1ccc(-c2csc(N/N=C/c3ccc(O)cc3)n2)cc1 | 0 | ? | 50µM | - | 0
O=C(NCSc1ccnc(SCNC(=O)c2ccccc2)n1)c1ccccc1 | ? | ? | 0 | 0 | 0
COc1ccc(C)cc1NC(=O)CSc1nnc(-c2ccccn2)n1Cc1ccco1 | 0 | 0 | 0 | 0 | 0
O=C(OCC(=O)N1CCN(C(=O)c2ccco2)CC1)c1sc2cc(F)ccc2c1Cl | 0 | 0 | 0 | 28µM | 0
O=C(/C=C/c1ccccc1)NCCSCc1ccccc1Cl | 0 | 0[0.365 µM] | 0 | 2.2µM | 0
CC(C)(C)OC(=O)[C@H](Cc1ccccc1)NC(=O)c1[nH]cnc1C(=O)Nc1cccc(Cl)c1 | 4.5µM | 4µM | 0 | - | 0
O=C(CNC1CCCC1)Nc1ccc(N2CCCCCC2)cc1 | 0 | 0 | ? | 20µM | 0
O=C(NCc1cccs1)C1C(=O)Nc2ccccc2C(=O)N1Cc1ccccc1 (stereo not given) | - | - | - | - | 0
CSCC[C@H](NC(=O)c1ccc(Br)o1)c1nnc2ccccn12 | 0 | 0 | 0 | - | 11µM
Cn1c(=O)c2cc(S(=O)(=O)NC(C(=O)N3CCCCCC3)c3ccccc3)ccc2n(C)c1=O (stereo not given) | 0 | 0 | 0 | 3.2µM | 0
COc1cc(C2c3sc(=O)[nH]c3SC3C4CCC(C4)C23)ccc1O (stereo not given) | 0 | 0 | 0 | ? | ?
NS(=O)(=O)c1cccc(NC(=O)COC(=O)CC2CC3CCC2C3)c1 (stereo not given) | 0 | 0 | 0 | 0 | 0

Source: PubChem (National Center for Advancing Translational Sciences (NCATS))
